Records with an inconclusive call do not appear. Active and inactive are the calls of the source. Unless noted, the call rests on the fitted dose curve; in most records, active means well fitted curve in the direction sought with a large enough effect in the repeat runs; inconclusive means weak or mixed curves; inactive means no such curve, though single readings can be large; an effect the other way counts as inactive or inconclusive.
How the values were obtained:
[1] = qHTS assay to identify small molecule agonists of the peroxisome proliferator-activated receptor delta (PPARd) signaling pathway - cell viability counter screen (AID 743211); further: nearly all actives have a fitted effect of over 55% in size
Procedure, shortened: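 Multiplexed format: after the 2 h room-temperature LiveBLAzer B/G FRET step, CellTiter-Glo was added to the same wells. Luminescence after 30 min gave cell viability; compound exposure was 17 h at 37C.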

[2] = qHTS assay to identify small molecule antagonists of the peroxisome proliferator-activated receptor delta (PPARd) signaling pathway - cell viability counter screen (AID 743213); further: nearly all actives have a fitted effect of over 50% in size
Procedure, shortened: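 HEK293H PPARd UAS-bla cells, 5 h pre-incubation, compound + L165041 300 nM final, 17 h 37 C; B/G FRET substrate 2 h RT; then CellTiter-Glo 30 min RT, luminescence.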

[3] = biological target: Bile acid receptor (Homo sapiens) (UniProt Q96RI1); experiment: qHTS assay to identify small molecule antagonists of the farnesoid-X-receptor (FXR) signaling pathway (AID 743217; active means well fitted inhibition curve with a large enough effect in the signal ratio in the repeat runs, not every such curve was filed as active; the % refers to the signal ratio)
Procedure, shortened: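 FXR-UAS-bla HEK 293T cells pre-incubated 5 h at 37 °C, then exposed to compounds with chenodeoxycholic acid (50 uM final) for 16 h at 37 °C. Beta-lactamase reporter read by LiveBLAzer B/G FRET substrate fluorescence after 2 h at room temperature.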

[4] = qHTS assay to identify small molecule agonists of the farnesoid-X-receptor (FXR) signaling pathway - cell viability counter screen (AID 743218); further: nearly all actives have a fitted effect of over 45% in size
Procedure, shortened: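 FXR-UAS-bla HEK 293T cells, plated 5 h at 37 C, were exposed to compounds for 16 h at 37 C. CellTiter-Glo was then added to the same wells as the bla readout; luminescence read after 30 min at room temperature.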

[5] = biological target: Bile acid receptor (Homo sapiens) (UniProt Q96RI1); experiment: qHTS assay to identify small molecule agonists of the farnesoid-X-receptor (FXR) signaling pathway (AID 743220; active means well fitted activation curve with a large enough effect in the signal ratio in the repeat runs, not every such curve was filed as active; the % refers to the signal ratio)
Procedure, shortened: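 Beta-lactamase reporter under UAS control in GeneBLAzer FXR HEK 293T cells (5000/well) measured with LiveBLAzer FRET substrate after 2 h at room temperature. Compound exposure lasted 16 h at 37C.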

[6] = qHTS assay to identify small molecule antagonists of the farnesoid-X-receptor (FXR) signaling pathway - cell viability counter screen (AID 743221; active means well fitted cell-killing curve with a large enough effect in the repeat runs, not every such curve was filed as active; further: nearly all actives have a fitted effect of over 50% in size)
Procedure, shortened: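 CellTiter-Glo, 30 min RT, luminescence; same wells as the LiveBLAzer FRET read. Cells: FXR-UAS-bla HEK 293T. Treatment: compound with chenodeoxycholic acid 50 uM final, 16 h at 37 C.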

[7] = biological target: Vitamin D3 receptor (Homo sapiens) (UniProt P11473); experiment: qHTS assay to identify small molecule agonists of the vitamin D receptor (VDR) signaling pathway (AID 743222; calls by dose curve)
Procedure, shortened: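 VDR-bla cells were plated 4 h at 37C/5% CO2, then exposed to compounds in DMSO for 16 h. After LiveBLAzer B/G FRET substrate addition and 2 h at room temperature, beta-lactamase reporter fluorescence was read.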

[8] = biological target: Vitamin D3 receptor (Homo sapiens) (UniProt P11473); experiment: qHTS assay to identify small molecule antagonists of the vitamin D receptor (VDR) signaling pathway (AID 743223; active means well fitted inhibition curve with a large enough effect in the signal ratio in the repeat runs, not every such curve was filed as active; the % refers to the signal ratio)
Procedure, shortened: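 After VDR-bla cells are plated and left 4 h at 37C, DMSO-dissolved compounds and 3 nM (final) calcitriol agonist are added. Incubation continues 16 h at 37C; FRET beta-lactamase substrate then develops 2 h at room temperature.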

[9] = qHTS assay to identify small molecule agonists of the vitamin D receptor (VDR) signaling pathway - cell viability counter screen (AID 743224); further: series mostly up to about 63 µM; nearly all actives have a fitted effect of over 50% in size
Procedure, shortened: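 VDR-bla cells were preincubated 4 h at 37C/5% CO2, then exposed to compounds for 16 h. After the 2 h room-temperature bla FRET read, CellTiter-Glo was added to the same wells and luminescence read after 30 min.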

[10] = qHTS assay to identify small molecule antagonists of the vitamin D receptor (VDR) signaling pathway - cell viability counter screen (AID 743225); further: nearly all actives have a fitted effect of over 50% in size
Procedure, shortened: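 Cytotoxicity toward the VDR-bla HEK 293T line was scored by ATP-based CellTiter-Glo luminescence, read in the wells already used for the beta-lactamase readout after 16 h compound treatment under 3 nM 1-alpha,25-dihydroxyvitamin D3 stimulation.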

[11] = qHTS assay to identify small molecule agonists of the NFkB signaling pathway - cell viability counter screen (AID 1159515; calls by dose curve; further: series mostly up to about 61 µM; nearly all actives have a fitted effect of over 55% in size)
Procedure, shortened: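 NFkB-bla ME-180 cells, 2,000/well, were plated overnight at 37 C, 5% CO2, then exposed to compounds in DMSO for 5 hr. After the bla FRET read, CellTiter-Glo was added to the same wells; luminescence was read after 30 min at room temperature.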

[12] = qHTS assay to identify small molecule agonists of the endoplasmic reticulum stress response signaling pathway (AID 1159516; active means well fitted activation curve with a large enough effect in the signal ratio in the repeat runs, not every such curve was filed as active; the % refers to the signal ratio)
Procedure, shortened: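 CellSensor ESRE-bla HeLa cells, carrying a beta-lactamase reporter driven by the ER stress response element, were plated overnight and exposed to compounds for 5 hr at 37 C. Reporter activity was read as FRET substrate fluorescence after 2 hr at room temperature.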

[13] = qHTS assay to identify small molecule agonists of the endoplasmic reticulum stress response signaling pathway - cell viability counter screen (AID 1159517; calls by dose curve)
Procedure, shortened: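 Luminescence readout: CellTiter-Glo, 30 min RT, same wells as the ESRE-bla reporter read. HeLa ESRE-bla, 1,500 cells/well, o/n 37 C; cpd 5 hr 37 C/5% CO2.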

[14] = qHTS assay to identify small molecule antagonists of the retinoid-related orphan receptor gamma (ROR-gamma) signaling pathway - cell viability counter screen (AID 1159520); further: nearly all actives have a fitted effect of over 50% in size
Procedure, shortened: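 Tet-on ROR gamma CHO cells (1,000/well) were plated 4 hr, given compounds in DMSO for 2 hr at 37 C, then induced with 1 uM final doxycycline for 16 hr. Viability was read as ATP by CellTiter-Glo luminescence after 30 min.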

[15] = biological target: Nuclear receptor ROR-gamma (Homo sapiens) (UniProt P51449); experiment: qHTS assay to identify small molecule antagonists of the retinoid-related orphan receptor gamma (ROR-gamma) signaling pathway (AID 1159521)
Procedure, shortened: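 Readout: ONE-Glo luciferase luminescence, 30 min at room temperature. System: Tet-on RORγ CHO, RORE-LUC. Sequence: compound 2 h, doxycycline 1 uM final, 16 h at 37 C.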

[16] = qHTS assay to identify small molecule agonists of the AP-1 signaling pathway - cell viability counter screen (AID 1159525; calls by dose curve; further: nearly all actives have a fitted effect of over 55% in size)
Procedure, shortened: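 ME-180 AP-1-bla, 2500 cells/well, Opti-MEM + 0.5% dialyzed FBS; overnight 37 °C; cpd 15-pt titration, 5 h 37 °C; CellTiter-Glo 30 min RT; luminescence read; normalised to TOAB and DMSO controls.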

[17] = qHTS assay to identify small molecule agonists of the AP-1 signaling pathway (AID 1159526; calls by dose curve)
[18] = biological target: Retinoic acid receptor RXR-alpha (Homo sapiens) (UniProt P19793); experiment: qHTS assay to identify small molecule agonists of the RXR signaling pathway (AID 1159527; calls by dose curve; further: nearly all actives have a fitted effect of over 35% in size)
Procedure, shortened: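 Reporter activation is measured as beta-lactamase activity via FRET substrate cleavage (emission 460/530 nm) in HEK 293T cells expressing an RXR-alpha-driven bla construct, following 16 hr compound exposure at 37 C.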

[19] = biological target: Peroxisome proliferator-activated receptor delta (Homo sapiens) (UniProt Q03181); experiment: qHTS assay to identify small molecule agonists of the peroxisome proliferator-activated receptor delta (PPARd) signaling pathway (AID 743212; calls by dose curve)
Procedure, shortened: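 GeneBLAzer PPARd UAS-bla HEK293H cells (beta-lactamase reporter under UAS control), plated and rested 5 h at 37 C, then exposed to compounds in DMSO at 37 C; LiveBLAzer B/G FRET substrate added, 2 h room temperature, fluorescence read.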

[20] = biological target: Peroxisome proliferator-activated receptor delta (Homo sapiens) (UniProt Q03181); experiment: qHTS assay to identify small molecule antagonists of the peroxisome proliferator-activated receptor delta (PPARd) signaling pathway (AID 743215; active means well fitted inhibition curve with a large enough effect in the signal ratio in the repeat runs, not every such curve was filed as active; the % refers to the signal ratio;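 further: cells stimulated with agonist L165041 at 300 nM final during compound exposure; series mostly up to about 62 µM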)
Procedure, shortened: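 PPARd UAS-bla HEK293H cells were pre-incubated 5 h at 37 C, then given test compounds in DMSO plus agonist L165041 (300 nM final). After 17 h at 37 C, beta-lactamase FRET substrate was added; fluorescence read after 2 h at room temperature.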

Measured: Potency

Peroxisome proliferator-activated receptor delta (Homo sapiens), sequence (Q03181 whole entry, looked up): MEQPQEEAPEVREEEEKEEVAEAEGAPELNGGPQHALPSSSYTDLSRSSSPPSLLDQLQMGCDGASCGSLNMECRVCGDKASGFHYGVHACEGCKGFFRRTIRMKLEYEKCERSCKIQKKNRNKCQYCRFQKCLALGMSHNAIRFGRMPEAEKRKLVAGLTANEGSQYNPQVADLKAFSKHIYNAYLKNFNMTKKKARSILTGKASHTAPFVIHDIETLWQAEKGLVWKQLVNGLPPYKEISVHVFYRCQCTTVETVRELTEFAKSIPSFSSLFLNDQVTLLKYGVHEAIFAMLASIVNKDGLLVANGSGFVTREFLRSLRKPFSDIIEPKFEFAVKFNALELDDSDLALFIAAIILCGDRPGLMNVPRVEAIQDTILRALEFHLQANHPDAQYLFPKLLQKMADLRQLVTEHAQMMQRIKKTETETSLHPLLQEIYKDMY
Bile acid receptor (Homo sapiens), sequence (Q96RI1 whole entry, looked up): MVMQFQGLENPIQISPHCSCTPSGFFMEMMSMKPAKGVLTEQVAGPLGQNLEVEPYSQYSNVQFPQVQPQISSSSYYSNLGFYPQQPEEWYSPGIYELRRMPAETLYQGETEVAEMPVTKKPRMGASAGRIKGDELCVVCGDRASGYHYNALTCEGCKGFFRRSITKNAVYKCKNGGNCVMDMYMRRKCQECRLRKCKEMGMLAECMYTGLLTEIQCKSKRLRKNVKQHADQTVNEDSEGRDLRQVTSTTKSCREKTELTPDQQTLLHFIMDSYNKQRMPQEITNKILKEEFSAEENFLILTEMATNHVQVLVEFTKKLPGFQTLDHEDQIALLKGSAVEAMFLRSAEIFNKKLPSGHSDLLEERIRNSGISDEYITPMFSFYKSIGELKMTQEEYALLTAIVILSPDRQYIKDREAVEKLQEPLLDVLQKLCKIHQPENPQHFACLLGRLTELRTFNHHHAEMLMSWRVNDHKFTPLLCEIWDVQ
Vitamin D3 receptor (Homo sapiens), sequence (P11473 whole entry, looked up): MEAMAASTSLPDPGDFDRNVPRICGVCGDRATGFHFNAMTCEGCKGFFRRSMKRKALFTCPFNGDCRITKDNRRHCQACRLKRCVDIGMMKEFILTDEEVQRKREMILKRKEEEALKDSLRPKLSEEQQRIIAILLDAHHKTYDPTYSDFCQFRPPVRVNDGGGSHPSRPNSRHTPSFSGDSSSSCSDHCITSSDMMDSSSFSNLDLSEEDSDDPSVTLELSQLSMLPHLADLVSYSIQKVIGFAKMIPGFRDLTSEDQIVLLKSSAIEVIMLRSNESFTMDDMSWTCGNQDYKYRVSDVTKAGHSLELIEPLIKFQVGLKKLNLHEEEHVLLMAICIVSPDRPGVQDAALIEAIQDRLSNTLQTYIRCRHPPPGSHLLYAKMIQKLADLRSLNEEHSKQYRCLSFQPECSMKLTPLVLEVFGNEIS
Retinoic acid receptor RXR-alpha (Homo sapiens), sequence (P19793 whole entry, looked up): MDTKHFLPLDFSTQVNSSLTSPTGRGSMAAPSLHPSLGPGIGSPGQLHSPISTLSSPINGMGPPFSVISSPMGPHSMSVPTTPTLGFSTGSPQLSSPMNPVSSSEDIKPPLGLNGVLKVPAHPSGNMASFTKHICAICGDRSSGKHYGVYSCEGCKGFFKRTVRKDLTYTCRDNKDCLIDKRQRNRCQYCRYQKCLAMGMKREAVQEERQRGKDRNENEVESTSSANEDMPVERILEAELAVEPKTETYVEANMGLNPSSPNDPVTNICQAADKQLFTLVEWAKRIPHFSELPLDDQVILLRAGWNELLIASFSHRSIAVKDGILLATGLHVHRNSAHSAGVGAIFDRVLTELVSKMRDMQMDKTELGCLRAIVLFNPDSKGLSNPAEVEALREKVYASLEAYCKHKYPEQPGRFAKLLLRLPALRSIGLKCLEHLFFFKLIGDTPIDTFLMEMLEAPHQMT

CCCBr
not listed: [18] | [19] | [20]
inactive: all other assays above

CC(C)(C)OOC(C)(C)CCC(C)(C)OOC(C)(C)C
not listed: [1] | [3] | [5] | [8] | [10] | [16] | [19] | [20]
inactive: all other assays above

C=C(Cl)Cl
not listed: [1] | [3] | [5] | [6] | [7] | [8]
inactive: all other assays above

CCOP(=S)(S)OCC
not listed: [18] | [19]
inactive: all other assays above

CN(C)N
not listed: [3] | [5] | [16] | [20]
inactive: all other assays above

N#CC(C#N)=Cc1ccc(O)c(O)c1
not listed: [3] | [5] | [7] | [10] | [16]
inactive: all other assays above

CCCCC(CC)CO[N+](=O)[O-] (centres undefined)
not listed: [3] | [5] | [8] | [10] | [18]
inactive: all other assays above

CCCC[N+]1(C)[C@@H]2CC(OC(=O)[C@H](CO)c3ccccc3)C[C@H]1[C@@H]1O[C@@H]12 (some centres undefined)
not listed: [1] | [7] | [8] | [20]
inactive: all other assays above

Cc1nc2ccccc2c(=O)n1-c1ccccc1Cl
not listed: [3] | [5] | [10] | [18] | [19] | [20]
inactive: all other assays above

O=C(N[C@H]1CN2CCC1CC2)c1ccc2c(c1)OCCO2
not listed: [3] | [5] | [7] | [18] | [20]
inactive: all other assays above

Cc1cccc(C)c1NC1=NCCCS1
not listed: [1] | [3] | [5]
inactive: all other assays above

COc1cc(CC(C)N)c(OC)cc1Br (centres undefined)
not listed: [1] | [2] | [3] | [5] | [7] | [8] | [18] | [20]
inactive: all other assays above

CC(C)(C)N(NC(=O)c1ccc(Cl)cc1)C(=O)c1ccccc1
not listed: [5] | [15]
inactive: all other assays above

— PubChem BioAssay (Tox21)
